Assay results from PubChem BioAssay (Tox21).
Inconclusive results are not listed. Calls of active or inactive are those of the source. Unless noted, the call rests on the fitted dose curve.

What was measured:
[1] = qHTS assay to identify small molecule agonists of the vitamin D receptor (VDR) signaling pathway - cell viability counter screen (AID 743224; active means well fitted cell-killing curve with a large enough effect in the repeat runs; further: series mostly up to about 63 µM; on the % scale 0 is the no-effect control and ±100 the full control effect; nearly all actives have a fitted effect of over 50% in size)
Summary of the method: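 Viability is measured in the same wells as the VDR-bla reporter assay: after 16 h compound treatment and 2 h substrate loading, CellTiter-Glo is added and luminescence read 30 min later.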

[2] = qHTS assay to identify small molecule antagonists of the vitamin D receptor (VDR) signaling pathway - cell viability counter screen (AID 743225; active means well fitted cell-killing curve with a large enough effect in the repeat runs; further: on the % scale 0 is the no-effect control and ±100 the full control effect; nearly all actives have a fitted effect of over 50% in size)
Summary of the method: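 Viability counter screen run in the same wells as the beta-lactamase reporter assay: HEK 293T VDR-UAS-bla cells, 16 h compound exposure at 37C with 3 nM (final) 1-alpha,25-dihydroxyvitamin D3. CellTiter-Glo luminescence, 30 min, room temperature.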

[3] = qHTS assay to identify small molecule agonists of the NFkB signaling pathway - cell viability counter screen (AID 1159515); further: series mostly up to about 61 µM; on the % scale 0 is the no-effect control and ±100 the full control effect; nearly all actives have a fitted effect of over 55% in size
Summary of the method: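 Multiplexed viability readout: after the 5 hr compound exposure and 1.5 hr FRET substrate step, CellTiter-Glo reagent went into the same NFkB-bla ME-180 wells; ATP luminescence was measured after 30 min at room temperature.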

[4] = qHTS assay to identify small molecule agonists of the endoplasmic reticulum stress response signaling pathway (AID 1159516; active means well fitted activation curve with a large enough effect in the signal ratio in the repeat runs, not every such curve was filed as active; the % refers to the signal ratio; further: on the % scale 0 is the no-effect control and ±100 the full control effect)
Summary of the method: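 Tox21 10K library screened in quantitative HTS format on ESRE-bla HeLa cells, a beta-lactamase reporter under ER stress response element control; 5 hr treatment, FRET read.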

[5] = qHTS assay to identify small molecule agonists of the endoplasmic reticulum stress response signaling pathway - cell viability counter screen (AID 1159517); further: series mostly up to about 61 µM; on the % scale 0 is the no-effect control and ±100 the full control effect; nearly all actives have a fitted effect of over 50% in size
Summary of the method: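 CellTiter-Glo was added to wells already read for beta-lactamase FRET, and luminescence was recorded 30 min later. Cells: ESRE-bla HeLa, 1,500 per well, compound exposure 5 hr at 37 C.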

[6] = qHTS assay to identify small molecule antagonists of the retinoid-related orphan receptor gamma (ROR-gamma) signaling pathway - cell viability counter screen (AID 1159520; active means well fitted cell-killing curve with a large enough effect in the repeat runs; further: on the % scale 0 is the no-effect control and ±100 the full control effect; nearly all actives have a fitted effect of over 50% in size)
Summary of the method: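 Tet-on ROR gamma CHO cells (1,000/well) were plated 4 hr, given compounds in DMSO for 2 hr at 37 C, then induced with 1 uM final doxycycline for 16 hr. Viability was read as ATP by CellTiter-Glo luminescence after 30 min.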

[7] = qHTS assay to identify small molecule agonists of the AP-1 signaling pathway - cell viability counter screen (AID 1159525); further: nearly all actives have a fitted effect of over 55% in size
Summary of the method: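 ME-180 AP-1-bla, 2500 cells/well, Opti-MEM + 0.5% dialyzed FBS; overnight 37 °C; cpd 15-pt titration, 5 h 37 °C; CellTiter-Glo 30 min RT; luminescence read; normalised to TOAB and DMSO controls.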

[8] = qHTS assay to identify small molecule agonists of the AP-1 signaling pathway (AID 1159526); further: on the % scale 0 is the no-effect control and ±100 the full control effect
[9] = biological target: Retinoic acid receptor RXR-alpha (Homo sapiens) (UniProt P19793); test: qHTS assay to identify small molecule agonists of the RXR signaling pathway (AID 1159527); further: on the % scale 0 is the no-effect control and ±100 the full control effect; nearly all actives have a fitted effect of over 35% in size
Chain of Retinoic acid receptor RXR-alpha (Homo sapiens) (P19793 whole entry, looked up): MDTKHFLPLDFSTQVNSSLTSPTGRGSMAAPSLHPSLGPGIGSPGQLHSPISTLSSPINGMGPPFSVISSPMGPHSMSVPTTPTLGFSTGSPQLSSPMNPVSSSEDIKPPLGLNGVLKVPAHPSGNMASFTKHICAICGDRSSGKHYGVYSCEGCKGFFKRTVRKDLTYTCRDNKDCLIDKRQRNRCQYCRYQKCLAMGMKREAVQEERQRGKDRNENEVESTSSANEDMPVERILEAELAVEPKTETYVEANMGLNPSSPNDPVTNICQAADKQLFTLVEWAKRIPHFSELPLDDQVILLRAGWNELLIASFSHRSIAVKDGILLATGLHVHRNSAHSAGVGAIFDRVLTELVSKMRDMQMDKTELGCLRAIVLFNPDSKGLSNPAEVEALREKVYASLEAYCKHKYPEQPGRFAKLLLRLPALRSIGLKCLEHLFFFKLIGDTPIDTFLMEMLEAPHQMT
Summary of the method: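 Agonist mode; 9-cis retinoic acid positive control. HEK 293T UAS-bla reporter cells, 2% charcoal-stripped FBS, 16 hr compound exposure at 37 C/5% CO2. LiveBLAzer B/G FRET substrate 2 hr RT; ex 405, em 460/530 nm.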

C[C@@H](c1ncncc1F)C(O)(Cn1cncn1)c1ccc(F)cc1F (some centres not stated)
inactive: Potency [1] | Potency [2] | Potency [3] | Potency [4] | Potency [5] | Potency [6] | Potency [7] | Potency [8] | Potency [9]

CCCn1cnc2c1c(=O)n(CCCCC(C)=O)c(=O)n2C
inactive: Potency [1] | Potency [2] | Potency [3] | Potency [4] | Potency [5] | Potency [6] | Potency [7] | Potency [8] | Potency [9]

CCCCCCCC/C=C\CCCCCCCC(=O)OCC
inactive: Potency [1] | Potency [2] | Potency [3] | Potency [4] | Potency [5] | Potency [6] | Potency [7] | Potency [8] | Potency [9]

NCC(=O)CCC(=O)O
inactive: Potency [2] | Potency [3] | Potency [4] | Potency [5] | Potency [6] | Potency [7] | Potency [8] | Potency [9]

CCCCCCCCO[C@@H]1O[C@H](CO)[C@@H](O)[C@H](O)[C@H]1O
inactive: Potency [2] | Potency [3] | Potency [4] | Potency [5] | Potency [6] | Potency [7] | Potency [8] | Potency [9]

Nc1cccc([N+](=O)[O-])c1
inactive: Potency [2] | Potency [3] | Potency [4] | Potency [5] | Potency [6] | Potency [7] | Potency [8] | Potency [9]

ClCCOCCOCCCl
inactive: Potency [1] | Potency [2] | Potency [3] | Potency [4] | Potency [5] | Potency [6] | Potency [7] | Potency [8] | Potency [9]

O=[N+]([O-])c1cccc(S(=O)(=O)O)c1
inactive: Potency [2] | Potency [3] | Potency [4] | Potency [5] | Potency [6] | Potency [7] | Potency [8] | Potency [9]

C[N+](C)(C)CCOC(=O)CCC(=O)OCC[N+](C)(C)C
inactive: Potency [2] | Potency [3] | Potency [4] | Potency [5] | Potency [6] | Potency [7] | Potency [8] | Potency [9]

C[N+]1(CC2COC(c3ccccc3)(C3CCCCC3)O2)CCCCC1 (configuration not stated)
inactive: Potency [2] | Potency [3] | Potency [4] | Potency [5] | Potency [6] | Potency [7] | Potency [8] | Potency [9]

Nc1ccccc1S(=O)(=O)c1ccccc1
inactive: Potency [1] | Potency [2] | Potency [3] | Potency [4] | Potency [5] | Potency [6] | Potency [7] | Potency [8] | Potency [9]

CC/C=C\CCOC(=O)CC
inactive: Potency [1] | Potency [2] | Potency [3] | Potency [4] | Potency [5] | Potency [6] | Potency [7] | Potency [8] | Potency [9]

O=C1[C@H]2CCCC[C@H]2C(=O)N1CCCCN1CCN(c2nsc3ccccc23)CC1
inactive: Potency [1] | Potency [2] | Potency [3] | Potency [4] | Potency [5] | Potency [6] | Potency [7] | Potency [8]

O=C(O)CC(=O)C(=O)O
inactive: Potency [2] | Potency [3] | Potency [4] | Potency [5] | Potency [6] | Potency [7] | Potency [8] | Potency [9]

NS(=O)(=O)c1ccc(N2CCCCS2(=O)=O)cc1
inactive: Potency [2] | Potency [3] | Potency [4] | Potency [5] | Potency [6] | Potency [7] | Potency [8] | Potency [9]

CC(CSC(=O)c1ccccc1)C(=O)N1C[C@@H](Sc2ccccc2)C[C@H]1C(=O)O (some centres not stated)
inactive: Potency [2] | Potency [3] | Potency [4] | Potency [5] | activity, negative = cytotoxicity [6] 3.47% [at 19 µM] | viability change, negative = cytotoxic [7] -2.27% [at 15.8 µM] | activation [8] 17.2% [at 15.8 µM] | activation [9] -12.9% [at 15.8 µM]

C/C(=C(\CCOP(=O)(O)O)SC(=O)c1ccccc1)N(C=O)Cc1cnc(C)nc1N
inactive: viability change, negative = cytotoxic [2] 2.62% [at 6.95 µM] | activity, negative = cytotoxic [3] 2.97% [at 6.95 µM] | activation [4] -0.946% [at 6.95 µM] | activity change, negative = cytotoxicity [5] 8.35% [at 6.95 µM] | activity, negative = cytotoxicity [6] -0.156% [at 8.39 µM] | viability change, negative = cytotoxic [7] -3.18% [at 6.97 µM] | activation [8] -6.29% [at 6.97 µM] | activation [9] 7.58% [at 6.98 µM]

C[C@@H]1C[C@H]2[C@@H]3CCC4=CC(=O)C=C[C@]4(C)[C@@]3(F)[C@@H](O)C[C@]2(C)[C@@]1(O)C(=O)COC(=O)c1ccncc1
inactive: Potency [2] | Potency [3] | Potency [4] | Potency [5] | Potency [6] | Potency [7] | Potency [8] | Potency [9]

Nc1cc(C(=O)O)c(O)c(S(=O)(=O)O)c1
inactive: Potency [1] | Potency [2] | Potency [3] | Potency [4] | Potency [5] | Potency [6] | Potency [7] | Potency [8] | Potency [9]

CCc1cc(C2=C(C(=O)O)N(c3ccccc3C(F)(F)F)S(=O)(=O)c3ccccc32)cc2c1OCO2
inactive: Potency [1] | Potency [2] | Potency [3] | Potency [4] | Potency [5] | Potency [6] | Potency [7] | Potency [8]

COc1ccc(C)cc1[N+](=O)[O-]
inactive: Potency [2] | Potency [3] | Potency [4] | Potency [5] | Potency [6] | Potency [7] | Potency [8] | Potency [9]

CN1Cc2cc(C(=O)N3CCC(C4CCNCC4)CC3)ccc2NC(CC(=O)O)C1=O (configuration not stated)
inactive: Potency [1] | Potency [2] | Potency [3] | Potency [4] | Potency [5] | Potency [6] | Potency [7] | Potency [8] | Potency [9]

c1cc(CCCc2ccncc2)ccn1
inactive: Potency [1] | Potency [2] | Potency [3] | Potency [4] | Potency [5] | Potency [6] | Potency [7] | Potency [8] | Potency [9]

Cc1cc(C(=O)O)ccc1[N+](=O)[O-]
inactive: Potency [1] | Potency [2] | Potency [3] | Potency [4] | Potency [5] | Potency [6] | Potency [7] | Potency [8] | Potency [9]
